These entries were drawn from the full list.
aSyn UTR act: Activators via SNCA 5'UTR binding, MLPCN. activity score, % (tested at 7.5 µM), hits read low. alpha-synuclein 5'UTR reporter, activators screen. AID 1814. 300,000 tested, 7.1% active; in the data active = activity score below about -60%
* hit, by the source's call.

How did Cc1csc(NC(=O)c2cccs2)n1 do in these assays?
aSyn UTR act: -112.1*

What do the screens show for `O=C(/C=C/c1ccco1)Nc1cccnc1Cl`?
aSyn UTR act: -130.3*

What do the screens show for `Cc1ccc(C(=O)Nc2nnc(SCC(=O)N3CCCc4ccccc43)s2)cc1`?
aSyn UTR act: 74.5

What do the screens show for `C/C=C/c1ccc(OCCOc2cc(C=O)ccc2OC)c(OC)c1`?
aSyn UTR act: -104.6*

What do the screens show for `Cn1c(=O)c(C(=O)NCc2ccccc2Cl)c(O)c2ccccc21`?
aSyn UTR act: -78.0*

How did O=C(NCCc1ccccc1)c1ccc(Br)o1 do in these assays?
aSyn UTR act: -93.1*

What do the screens show for `COc1ccc(/C=C2\CCCC(C(=O)C(F)(F)F)=C2O)cc1OC`?
aSyn UTR act: -69.1*

How did O=C(Nc1cc(-c2nc3ccccc3s2)ccc1Cl)c1ccc2c(c1)OCO2 do in these assays?
aSyn UTR act: -70.4*

Results for Cc1cc(N/N=C\c2ccccc2)nc(-c2ccccc2O)n1 ?
aSyn UTR act: -138.1*

Results for CCn1nc(C)c(C(=O)Nc2cc(Oc3cc(C)cc(C)c3)cc([N+](=O)[O-])c2)c1C ?
aSyn UTR act: 50.2

How did COc1ccc(NC(=O)c2cccs2)cc1 do in these assays?
aSyn UTR act: -148.7*

How did CC(=O)c1cccc(NC(=S)NC(=O)c2ccccc2C)c1 do in these assays?
aSyn UTR act: -63.6*

What do the screens show for `CCOC(=O)c1sc(NC(=O)CSc2nccn2C)nc1C`?
aSyn UTR act: -111.9*

How did O=C(Nc1ccccc1)c1nnsc1S(=O)c1ccc(Cl)cc1 (stereo not drawn) do in these assays?
aSyn UTR act: -103.5*

What do the screens show for `COC(=O)c1ccc(NC(=S)Nc2ccccc2)cc1`?
aSyn UTR act: -131.1*

What do the screens show for `O=C(CCCc1cccs1)Nc1nc2c(s1)CCCC2`?
aSyn UTR act: -171.0*

Results for Cc1nc(NC(=O)c2ccc(Br)o2)sc1C ?
aSyn UTR act: -129.4*

How did c1ccc2[nH]c(SCC3CCCCO3)nc2c1 (stereo not drawn) do in these assays?
aSyn UTR act: -76.3*

How did c1ccc(Oc2ccc(-c3ccn[nH]3)cc2)cc1 do in these assays?
aSyn UTR act: -79.2*

How did O=C(/C=C/c1ccccc1[N+](=O)[O-])Nc1cccnc1 do in these assays?
aSyn UTR act: -122.9*

Results for NC(=O)c1c(NC(=O)c2cccs2)sc2c1CCCCCC2 ?
aSyn UTR act: -121.6*

Results for Nc1c(C(=O)NC2CCCC2)sc2nc(-c3cccs3)ccc12 ?
aSyn UTR act: -73.5*

Results for NNC(=O)c1[nH]c2ccccc2c1-c1ccccc1 ?
aSyn UTR act: 95.7

How did CCN(CC)S(=O)(=O)c1ccc(Cl)c(C(=O)Oc2cccc(-c3cnc4ccccc4n3)c2)c1 do in these assays?
aSyn UTR act: -90.2*

What do the screens show for `CC(C)(C)NC(=O)N1CCN(c2nc3ccc(Cl)cc3s2)CC1`?
aSyn UTR act: -156.1*

Results for COc1ccc2nc(Nc3nc4cc5c(cc4s3)OCO5)sc2c1 ?
aSyn UTR act: -122.7*

How did Clc1ccc(-c2ccc(CNCC3CCCO3)o2)cc1 (stereo not drawn) do in these assays?
aSyn UTR act: -67.4*

How did CC(=O)c1cccc(NC(=O)CSc2ccc(-c3ccccn3)nn2)c1 do in these assays?
aSyn UTR act: 68.8

How did COc1ccc(/C(N)=N/OC(=O)c2ccco2)cc1OC do in these assays?
aSyn UTR act: -141.7*

Results for CCCCOc1ccccc1NC(=O)Cn1c(-c2nonc2N)nc2ccccc21 ?
aSyn UTR act: 124.2

How did O=c1nc(/C=C/c2cc([N+](=O)[O-])ccc2Cl)cc(C(F)(F)F)[nH]1 do in these assays?
aSyn UTR act: -67.1*

Results for Cc1cc(C)nc(/N=C(\N)Nc2ccc3c(c2)OCCO3)n1 ?
aSyn UTR act: -126.4*

Results for N#C/C(=C(/O)CSc1ccccn1)c1nc2ccccc2s1 ?
aSyn UTR act: -62.2*

How did COc1ccc(-c2coc3cc(OC4OC(CO)C(O)C(O)C4O)ccc3c2=O)cc1 (stereo not drawn) do in these assays?
aSyn UTR act: -123.9*

Results for Cc1ccc2nc(NC(=O)CCCC(=O)O)sc2c1 ?
aSyn UTR act: 102.2

Results for N#C/C(=C(/O)c1ccc(F)cc1)c1nc2ccccc2s1 ?
aSyn UTR act: -136.0*

Results for O=C(Nc1nc2ccsc2c(=O)s1)c1ccc(F)cc1 ?
aSyn UTR act: -158.2*

How did O=C(/C=C/c1ccc(-c2ccccc2[N+](=O)[O-])o1)c1ccco1 do in these assays?
aSyn UTR act: -135.9*

What do the screens show for `O=C(NC1CCCCCC1)C(=S)NCc1ccccc1`?
aSyn UTR act: -86.0*

Results for O=C(c1cc(-c2ccc(Cl)cc2Cl)on1)N1CCOCC1 ?
aSyn UTR act: 79.8

Results for CCc1ccc(N=C2N=C(N)c3ccccc32)cc1 ?
aSyn UTR act: -98.4*

Results for CSc1ccccc1NC(=O)c1noc2c1CCC2 ?
aSyn UTR act: -103.3*

What do the screens show for `Cc1ccccc1Cn1cc(NC(=O)c2noc(C(C)C)c2[N+](=O)[O-])cn1`?
aSyn UTR act: 106.1

What do the screens show for `O=C(c1cc(COc2ccc(F)cc2Cl)on1)N1CCSCC1`?
aSyn UTR act: -197.2*

How did O=C(COC(=O)c1cccc([N+](=O)[O-])c1)c1ccc(OCc2ccccc2)cc1 do in these assays?
aSyn UTR act: -75.0*

How did Cc1ccc(C(=O)CSc2nnc3ccccn23)c(C)c1 do in these assays?
aSyn UTR act: -73.5*

Screening data deposited in PubChem by Broad Institute.
